Where “and” joins values, the source holds several entries; their conditions need not be identical. Equal entries are not always repeated. Calls of active or inactive are those of the source.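 How the source made its calls, unless noted: active means thallium flux through the channel raised or lowered by more than 3 SD from vehicle-only wells, actives on both sides; inactive means the rest.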
Assays:
[1] = P. berghei load reduction in hepatocytes – cell-based, HepG2, luciferase luminescence, HepG2 viability, primary screen (AID 624349; in the data active means parasite load remaining mostly below about 12%, no sharp cut-off; inactive means mostly above about 10%;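 further: 100% = mean of DMSO negative control wells on the same plate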); settings: P. berghei liver stage in HepG2, luciferase luminescence, concentration not given here; parasite load remaining: stronger effect = lower value; viability: measured here: HepG2 viability without parasites
[2] = signal quenchers or enhancers, Cy5 substrate/SSB – biochemical, NIH Clinical Collection, E. coli SSB, artefact control for HCV NS3 helicase inhibitor project (AID 743268; call rule not given here); settings: Cy5-oligo bound E. coli SSB, fluorescence interference
[3] = test system: Hepatitis C virus NS3 helicase; assay: blockers of NS3h binding to DNA – biochemical, fluorescence polarization, NIH Clinical Collection, primary screen (AID 743270; call rule not given here); settings: NS3 helicase binding to Cy5-dT15 DNA, stronger effect = higher value, concentration not given here
[4] = target: Single-stranded DNA-binding protein (Escherichia coli (strain K12)) (UniProt P0AGE0); assay: SSB-ssDNA binding inhibitors – biochemical, fluorescence polarization, NIH Clinical Collection, counter-screen for HCV NS3 helicase inhibitor project (AID 743271; in the data active means inhibition above about 28%); settings: E. coli SSB-DNA binding, stronger effect = higher value, concentration not given here
[5] = compounds distorting NS3 helicase fluorescence signal – biochemical, NIH Clinical Collection, artefact control for HCV NS3 helicase inhibitor project (AID 743272; call rule not given here;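 further: HCV NS3 helicase with a Cy5 labelled single stranded DNA probe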); settings: fluorescence interference counterscreen, HCV NS3 helicase assay; stronger effect = lower value
[6] = modulation of C. elegans fzo-1 (AID 1259413; call rule not given here;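 further: fzo-1 mutant C. elegans worms in liquid wells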); settings: C. elegans fzo-1 modulator screen, mean read-out; stronger effect = higher value
[7] = viability loss with induced miR-34 in A549 – imaging, A549 dox-inducible miR-34, nuclei and caspase counts, primary screen (AID 1347080;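 active means compounds whose cell count with miR-34 switched on is under 0.7 times the count with it off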); settings: A549 miR-34 inducible, Hoechst nuclei count, 48 h
[8] = MELAS cybrid and Rieske KO viability enhancers – cell-based, MELAS cybrids, Rieske KO mouse fibroblasts, CellTiter-Glo, primary screen (AID 1508586;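 active means mean z-score across replicates of 1.96 or higher in either the MELAS or the Rieske mutant cell line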;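 further: z relative to plate mean and SD of compound and empty wells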); settings: low glucose
[9] = test system: F380Y; assay: BK channel mutant inhibitors and activators – cell-based, U2OS BacMam, thallium flux, beta subunits, selectivity assay, profiling panel (AID 1259406); settings: U2OS BacMam BK variants, at 30 µM;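 further: initial slope of Thallos dye fluorescence rise after thallium is added; log ratio against the mean of 0.3% DMSO vehicle wells on the same plate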
[10] = test system: F380Y/beta1; assay: as above; settings: U2OS BacMam BK variants, at 30 µM
[11] = test system: F380Y/beta2Delta; assay: as above; settings: U2OS BacMam BK variants, at 30 µM
[12] = test system: F380Y/beta4; assay: as above; settings: U2OS BacMam BK variants, at 30 µM
[13] = target: Calcium-activated potassium channel subunit alpha-1 (Homo sapiens) + Leucine-rich repeat-containing protein 26 (Homo sapiens) (UniProt Q12791+Q2I0M4); assay: as above; settings: U2OS BacMam BK variants, F380Y/Slo1WT/gamma1, at 30 µM
[14] = test system: R275C; assay: as above; settings: U2OS BacMam BK variants, at 30 µM
[15] = test system: R275C/beta1; assay: as above; settings: U2OS BacMam BK variants, at 30 µM
[16] = test system: R275C/beta2Delta; assay: as above; settings: U2OS BacMam BK variants, at 30 µM
[17] = test system: R275C/beta4; assay: as above; settings: U2OS BacMam BK variants, at 30 µM
[18] = test system: R275C/Slo1WT/beta2; assay: as above; settings: U2OS BacMam BK variants, at 30 µM
[19] = stronger effect = lower value, cell number ratio, induced over uninduced
[20] = measured here: relative caspase fold change +Dox/-Dox
[21] = measured here: total cells with miR-34 induction, stronger effect = lower value
[22] = measured here: total cells without miR-34 induction
[23] = MELAS cybrid survival, CellTiter-Glo 48 h, stronger effect = higher value
[24] = Rieske KO mouse fibroblast survival, CellTiter-Glo 72 h

Sequence of Calcium-activated potassium channel subunit alpha-1 (Homo sapiens) + Leucine-rich repeat-containing protein 26 (Homo sapiens) (Q2I0M4 whole entry, looked up, one chain of several): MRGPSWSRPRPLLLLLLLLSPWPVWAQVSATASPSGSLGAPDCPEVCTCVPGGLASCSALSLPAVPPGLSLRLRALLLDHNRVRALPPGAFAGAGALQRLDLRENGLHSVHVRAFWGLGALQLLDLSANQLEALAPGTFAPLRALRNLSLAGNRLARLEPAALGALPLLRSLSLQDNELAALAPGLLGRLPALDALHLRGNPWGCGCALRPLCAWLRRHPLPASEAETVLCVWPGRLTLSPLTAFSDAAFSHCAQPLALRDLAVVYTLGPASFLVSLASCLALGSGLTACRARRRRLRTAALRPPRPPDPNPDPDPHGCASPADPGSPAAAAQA

CCC(CO)NCCNC(CC)CO (stereo unspecified)
-0.177: z-score [8, 24]
inactive: parasite load remaining [1] 78.1% | fluorescence ratio [2] 1.1 | inhibition [3] -5.91% | inhibition [4] -2% | fluorescence ratio [5] 1.03 | mean signal [6] 252 | fold change [7, 19] 0.98 and 0.902 | z-score [8, 23] -0.216 | log fold change Tl+ flux [9] -0.0102 | log fold change Tl+ flux [10] -0.0572 | log fold change Tl+ flux [11] 0.024 | log fold change Tl+ flux [12] -0.00313 | log fold change Tl+ flux [13] -0.00134 | log fold change Tl+ flux [14] 0.00482 | log fold change Tl+ flux [15] -0.0497 | log fold change Tl+ flux [16] 0.000295 | log fold change Tl+ flux [17] -0.0366 | log fold change Tl+ flux [18] 0.0123
10600 and 8610: cell count [7, 22]
10400 and 7770: cell count [7, 21]
129%: viability [1]
1.98 and 0.647: fold change [7, 20]

O=C1C(c2c(O)[nH]c3ccccc23)=Nc2ccccc21
8910 and 4890 and 7650: cell count [7, 21]
-0.638: z-score [8, 24]
9240 and 5320 and 8410: cell count [7, 22]
1.03 and 0.816 and 0.7: fold change [7, 20]
67.8%: viability [1]
inactive: parasite load remaining [1] 27.8% | fluorescence ratio [2] 1.08 | inhibition [4] 18.4% | fluorescence ratio [5] 1.13 | mean signal [6] 275 | fold change [7, 19] 0.964 and 0.92 and 0.909 | z-score [8, 23] -0.237 | log fold change Tl+ flux [9] 0.00735 | log fold change Tl+ flux [10] 0.00413 | log fold change Tl+ flux [11] -0.012 | log fold change Tl+ flux [12] 0.0357 | log fold change Tl+ flux [13] -0.019 | log fold change Tl+ flux [14] 0.0422 | log fold change Tl+ flux [15] 0.013 | log fold change Tl+ flux [16] -0.00188 | log fold change Tl+ flux [17] 0.0134 | log fold change Tl+ flux [18] 0.0591
active: inhibition [3] 26.5%

CC(=O)C1(O)CCC2C3CC(C)C4=CC(=O)C=CC4(C)C3(F)C(O)CC21C (stereo unspecified)
8610: cell count [7, 22]
7970: cell count [7, 21]
93.8%: viability [1]
2.07: fold change [7, 20]
inactive: parasite load remaining [1] 94.8% | fluorescence ratio [2] 1.07 | inhibition [3] -0.45% | inhibition [4] -0.48% | fluorescence ratio [5] 1 | mean signal [6] 265 | fold change [7, 19] 0.925 | log fold change Tl+ flux [9] -0.0303 | log fold change Tl+ flux [10] 0.0429 | log fold change Tl+ flux [11] -0.0137 | log fold change Tl+ flux [12] -0.0225 | log fold change Tl+ flux [13] -0.014 | log fold change Tl+ flux [14] -0.0154 | log fold change Tl+ flux [15] 0.00875 | log fold change Tl+ flux [16] -0.0161 | log fold change Tl+ flux [17] 0.055 | log fold change Tl+ flux [18] 0.00372

Cc1onc(-c2ccccc2)c1C(=O)NC1C(=O)N2C1SC(C)(C)C2C(=O)O (stereo unspecified)
0.0389: z-score [8, 24]
137%: viability [1]
inactive: parasite load remaining [1] 62.5% | fluorescence ratio [2] 1.01 | inhibition [3] -1.36% | inhibition [4] 2.57% | fluorescence ratio [5] 1 | mean signal [6] 250 | fold change [7, 19] 0.977 and 0.865 | z-score [8, 23] 1.06 | log fold change Tl+ flux [9] -0.000886 | log fold change Tl+ flux [10] -0.0194 | log fold change Tl+ flux [11] -0.0125 | log fold change Tl+ flux [12] -0.0665 | log fold change Tl+ flux [13] 0.0114 | log fold change Tl+ flux [14] 0.00519 | log fold change Tl+ flux [15] 0.0152 | log fold change Tl+ flux [16] 0.00981 | log fold change Tl+ flux [17] -0.0329 | log fold change Tl+ flux [18] -0.0606
10800 and 8670: cell count [7, 21]
11000 and 10000: cell count [7, 22]
2.75 and 0.316: fold change [7, 20]

CC1(C)SC2C(NC(=O)Cc3ccccc3)C(=O)N2C1C(=O)O (stereo unspecified)
inactive: parasite load remaining [1] 67.7% | fluorescence ratio [2] 1.02 | inhibition [3] -1.36% | inhibition [4] 1.05% | fluorescence ratio [5] 1 | mean signal [6] 247 | fold change [7, 19] 0.988 | log fold change Tl+ flux [9] -0.0498 | log fold change Tl+ flux [10] -0.0346 | log fold change Tl+ flux [11] -0.00781 | log fold change Tl+ flux [12] 0.000902 | log fold change Tl+ flux [13] 0.0267 | log fold change Tl+ flux [14] 0.0404 | log fold change Tl+ flux [15] -0.00964 | log fold change Tl+ flux [16] 0.00389 | log fold change Tl+ flux [17] -0.0356 | log fold change Tl+ flux [18] -0.096
89.4%: viability [1]
2.34: fold change [7, 20]
10700: cell count [7, 22]
10600: cell count [7, 21]

Reference: PubChem BioAssay
